The nature of test [1]: Viability qHTS for spleen associated tyrosine kinase inhibitor (SYKi) naive MV4-11 cells (AID 1963823). Note: nearly all actives have a fitted effect of over 40% in size. In short, it runs like this:
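qHTS, SYK inhibitor-naive MV4-11; 500 cells/well; 72 hr compound exposure, 37 C; CellTiter-Glo added, 10 min RT; luminescence read.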
In general terms: qHTS replaces the single test concentration by a dilution series.

A short description of test [2]: Viability qHTS for spleen associated tyrosine kinase inhibitor (SYKi) drug resistant MV4-11 cells (AID 1963824). Note: nearly all actives have a fitted effect of over 35% in size. A digest of the protocol: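 SYK inhibitor-resistant MV4-11 AML cells, 500 per well, added to predispensed compounds and incubated 72 hr at 37 C, 5% CO2. Viability measured by CellTiter-Glo luminescence after 10 min at room temperature.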
A short description of test [3]: Cellular viability qHTS for adrenocortical cancer (ACC) cell line SW-13 (AID 1963989).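 For activity (max response): cells grown in serum-free medium with ITS supplement; % is set by controls: 0 for no effect and ±100 for the full control effect.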 Note: nearly all actives have a fitted effect of over 65% in size. As to conditions: SW-13 ACC cells viability, CellTiter-Glo, 48 h; activity (max response): stronger effect = lower value. In short, it runs like this: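 SW-13 cells in ITS-supplemented serum-free DMEM were plated overnight, then exposed for 48 h at 37C to compound titrations (up to 46 uM final). Viability was read by CellTiter-Glo luminescence; four-parameter logistic fits gave IC50 and efficacy.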

Potency and activity (max response) data for 10 compounds are collected here from PubChem BioAssay (NCATS).

Structures are written as SMILES. Several values for one entry are separate records, joined by “and”; a condition that tells them apart may be missing. Equal entries are not always repeated. Inconclusive results are not listed. Activity calls are given as the source filed them. Calls come from the whole dose curve; as a rule, active = well fitted curve in the direction sought with a large enough effect; inconclusive = small, poorly fitted or top-dose-only effect, or another doubt; inactive = no such curve, though single readings can be large; an effect the other way counts as inactive or inconclusive.
Potency is the fitted concentration of half-maximal effect.

Take `O=C(O)CCc1nc(-c2ccccc2)c(-c2ccccc2)o1`: the Potency entry in test [1] and in test [2] was “inactive” each time. Besides, in test [3], the activity (max response) is -11.2% (inactive).

Turning to `C=C1c2cccc(O)c2C(O)=C2C(=O)[C@]3(O)C(O)=C(C(N)=O)C(=O)[C@@H](N(C)C)[C@@H]3[C@@H](O)[C@H]12`, the Potency result in test [1] and in test [2] was “inactive” in each case. Besides, the activity (max response) in test [3] is 3.29% (inactive).

On to `CC(=O)/C=C/C=C1/C2CCC(C2)C1(C)C` (stereo not given), for which the Potency result in test [1] and in test [2] was “inactive” each time. Further, in test [3], the activity (max response) was 6.09% (inactive).

For `Cc1cccc(C)c1NC(=O)CN1CCN(CCCC(c2ccc(F)cc2)c2ccc(F)cc2)CC1`, the Potency is 10.6 µM (active) in test [1] and 8.41 µM (active) in test [2]. In addition, the activity (max response) in test [3] is -13.9% (inactive).

Regarding `CCOC(=N)c1nc2ccc3ncnc(Nc4cc(F)c(F)cc4Cl)c3c2s1`, the Potency in test [1] and in test [2] was 7.42 µM (active) in each case. Further, the activity (max response) in test [3] was -16.7% (inactive).

Consider `COc1cc(OC)c(/C=C/S(=O)(=O)Cc2ccc(OC)c(OP(=O)(O)O)c2)c(OC)c1`, for which the Potency in test [1] was 0.0118 µM (active); in test [2], 0.0148 µM (active); in test [3] it was 0.0398 µM (active).

Consider `CC(=O)O[C@H]1CC[C@@]2(C)C(=CC[C@@H]3[C@@H]2CC[C@]2(C)C(C(C)=O)=CC[C@@H]32)C1`, for which the Potency entry in test [1] and in test [2] was “inactive” in each case. Besides, the activity (max response) in test [3] was 8.77% (inactive).

For the compound `C#Cc1ccc(-c2ccccc2F)cc1`, the Potency entry in test [1] and in test [2] was “inactive” in each case. Further, in test [3], the activity (max response) was -5.81% (inactive).

With `COc1c(C)c2c(c(O)c1C/C=C(\C)CCC(=O)O)C(=O)OC2`, the Potency in test [1] is 750 nM (active) and 1.32 µM (active); in test [2] it was 473 nM (active) and 934 nM (active). The activity (max response) in test [3] was -49% (inactive).

`CCCOc1ccc2c(c1)CC[C@@H]1[C@@H]2CC[C@]2(C)C(OC)CC[C@@H]12` (stereo not given in full): the Potency entry in test [1] and in test [2] was “inactive” throughout. Also, the activity (max response) in test [3] was 13.8% (inactive).
